Screens as filed in PubChem.
Hits are enriched below; roughly 0.53% of the tested compounds scored in any of these assays.
GLS inh: qHTS for Inhibitors of Glutaminase (GLS); Glutaminase kidney isoform, mitochondrial (Homo sapiens), O94925; GLS enzymatic activity, qHTS titration; Potency, µM (highest dose often 45.5 µM), without a hit: top-dose activity change, negative = inhibition, hits mostly inhibitors; 0.21% of 410,000 active; note: potency is the fitted concentration of half-maximal effect
Target sequence (O94925 whole entry, looked up, canonical isoform): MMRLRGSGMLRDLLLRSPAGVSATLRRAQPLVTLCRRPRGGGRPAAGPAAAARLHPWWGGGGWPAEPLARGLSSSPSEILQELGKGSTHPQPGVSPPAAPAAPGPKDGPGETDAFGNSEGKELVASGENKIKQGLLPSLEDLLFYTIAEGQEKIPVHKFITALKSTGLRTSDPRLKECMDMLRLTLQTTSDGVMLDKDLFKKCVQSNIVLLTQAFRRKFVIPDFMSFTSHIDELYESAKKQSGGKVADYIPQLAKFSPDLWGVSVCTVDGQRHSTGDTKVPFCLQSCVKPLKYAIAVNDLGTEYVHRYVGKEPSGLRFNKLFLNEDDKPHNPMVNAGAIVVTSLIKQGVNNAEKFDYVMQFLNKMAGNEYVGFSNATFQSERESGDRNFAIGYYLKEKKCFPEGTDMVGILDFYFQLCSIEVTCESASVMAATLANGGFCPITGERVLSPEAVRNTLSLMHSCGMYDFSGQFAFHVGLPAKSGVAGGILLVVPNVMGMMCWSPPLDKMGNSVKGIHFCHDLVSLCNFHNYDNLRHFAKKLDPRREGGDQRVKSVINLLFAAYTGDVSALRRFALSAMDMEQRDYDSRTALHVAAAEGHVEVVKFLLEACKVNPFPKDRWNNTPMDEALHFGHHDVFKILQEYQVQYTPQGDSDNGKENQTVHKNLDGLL
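Glutamate formation by hKGA was monitored fluorometrically using coupled glutamate oxidase, HRP and Amplex Red. Substrate was added as 1 mM L-glutamine solution; incubation was 30 min at RT after an initial read.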
PI4K2A inh: qHTS for small molecular inhibitors of PI4K2A; activity change, negative = inhibition, % at 76.9 µM; AID 1346378, 2018; purified PI4K2A, ADP-Glo luminescence, 1 h; active compounds read low; Phosphatidylinositol 4-kinase type 2-alpha (Homo sapiens), Q9BTU6; 0.13% of 420,000 active; in the data active = activity change below about -50%; inconclusive = mostly about -30% to -49%;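 note: -100% = wells without enzyme as full effect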
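PI4K2A activity was measured by ADP-Glo luminescence: enzyme (4 ug/mL stock) and phosphatidylinositol (1.2 mM stock) in Tris pH 7.5/MgCl2/EGTA/Triton X-100 buffer were reacted with ATP (300 microM stock) for one hour at ambient temperature.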
Tb PGK inh: qHTS Assay to Find Inhibitors of Phosphoglycerate Kinase | Phosphoglycerate kinase, glycosomal (Trypanosoma brucei brucei), P07378 | PGK/GAPDH coupled, Kinase-Glo luminescence, 60 min | Potency, µM (doses to about 57.5 µM), inactives show top-dose activity change, negative = inhibition, actives largely listed as inhibitors | 0.043% of 380,000 active; note: potency is the fitted concentration of half-maximal effect; nearly all actives have a fitted effect of over 60% in size
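Luminescent ATP detection (Kinase-Glo Plus) follows a 60-minute room-temperature incubation, with wells lacking PGK as controls. Buffer: 100 mM TEA (pH 7.6), 5 mM MgCl2, 0.01% Tween-20. Coupling enzyme GAPDH (100 nM final) supplies unstable 1,3-BPG in-well.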
USP1-UAF1 inh: Inhibitors of USP1/UAF1: Primary Screen; recombinant USP1/UAF1, Ub-Rhodamine cleavage fluorescence; Ubiquitin carboxyl-terminal hydrolase 1 (Homo sapiens), O94782; Potency, µM (doses to about 57.1 µM), without a hit: at the top dose activity change, negative = inhibition, actives largely listed as inhibitors; 0.23% of 390,000 active; note: potency is the fitted concentration of half-maximal effect; nearly all actives have a fitted effect of over 60% in size
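1 nM enzyme complex + cpd, 15 min RT; start with Ub-Rho 150nM final; kinetic fluorescence ex 480/em 540, 6 reads q60 s. Buffer 50mM HEPES pH 7.8, 0.5mM EDTA, 0.1 mg/ml BSA, 1mM TCEP, 0.01% Tween-20.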
An asterisk follows results filed as active; i = inactive; ? = inconclusive; . = no result given; ! = not active in a repeat. Unless noted, calls come from the whole dose curve; as a rule, active = well fitted curve in the direction sought with a large enough effect; inconclusive = small, poorly fitted or top-dose-only effect, or another doubt; inactive = no such curve, though single readings can be large; an effect the other way counts as inactive or inconclusive. Unless noted, % is set by controls: 0 for no effect and ±100 for the full control effect.

SMILES | GLS inh | PI4K2A inh | Tb PGK inh | USP1-UAF1 inh
Cc1ccc(-n2c(SCc3c(Cl)cccc3Cl)nnc2-c2ccco2)cc1 | . | -3 | . | .
O=C(O)C(Cc1ccccc1)n1cccc1 (stereo unspecified) | 13µM* | 0 | -6% | -17%
CCc1cccc(NC(=O)CN2C(=O)CCc3cc(S(=O)(=O)N4CCOCC4)ccc32)c1 | 4% | -3 | -8% | ?
COc1ccc(NC(=O)c2cc3c(COC(C)=O)cnc(C)c3oc2=Nc2cccc(C(=O)O)c2)c(OC)c1 | 10µM* | -5 | -6% | -11%
Nc1nc(=O)n([C@@H]2O[C@H](CO)[C@@H](O)[C@@H]2F)cc1I | . | -1 | . | .
CC(=O)N[C@H]1[C@H]([C@H](O)[C@H](O)CO)OC(C(=O)O)=C[C@@H]1N=C(N)N | . | 3 | . | .
O=C1CSC(=S)N1/N=C/c1cc(Br)c(O)c(Br)c1 | ? | -13 | ? | 18µM*
NC(=O)c1cc[n+](CC2=C(C(=O)[O-])N3C(=O)[C@@H](NC(=O)Cc4cccs4)[C@H]3SC2)cc1 | . | 0 | . | .
Cc1ccc(C)c(NC(=O)C(Cc2ccccc2)N2Cc3ccccc3C2=O)c1 (stereo unspecified) | -16% | -4 | 7% | -22%
O/C(=C\c1ccc2ccccc2n1)c1ccc(O)cc1O | -10% | -6 | -7% | 28µM*
CCOC(=O)N1CCN(c2cc3[nH]c(=S)[nH]c3cc2F)CC1 | 16% | -1 | -8% | 9%
CN1C(=O)c2ccccc2Sc2ccc(NC(=O)N3CCN(c4ccc(F)cc4)CC3)cc21 | 1% | -1 | -10% | 7%
O=C1C=C(c2c(O)ccc3ccccc23)c2ccccc2C1=O | ? | -19 | -7% | 28µM*
CCCC(=O)N(c1ccc2oc(=O)sc2c1)S(=O)(=O)c1ccccc1 | 9% | -50* | -2% | 5%
S=c1[nH]nc2n1CCCN2 | 11µM* | 2 | -5% | -13%
Oc1ccc(/C=C/c2ccc3ccccc3n2)cc1 | 7% | -75* | -6% | -20%
CN(C)c1ccc2nc3c(=O)[nH]c(=O)nc-3n(CC(O)C(O)C(O)CO)c2c1 (stereo unspecified) | -12% | -17 | ? | 28µM*
COc1ccccc1N1CCN(CCN(C(=O)C2CCCCC2)c2ccccn2)CC1 | 25% | -65*! | 9% | -9%
CN1CCS/C1=C/C=C1\SC(=S)N(CC(=O)O)C1=O | 27% | -6 | -9% | 25µM*
CCOc1ccc(NC(=S)Nc2ccc3nsnc3c2)cc1 | 0% | -25 | -6% | 28µM*
CCN(CC)c1ccc(NC(=O)c2ccccn2)cc1S(=O)(=O)Nc1ccccc1OC | -5% | 3 | -1% | -15%
CC(C)(N[C@@H](Cc1ccccc1)C(=O)NCCCc1ccccc1)C(=O)NCc1ccccc1 | . | -3 | . | .
[2H]c1c([2H])c([2H])c2c([nH]c(=S)n2C2CCN(CCCC(=O)c3ccc(F)cc3)CC2)c1[2H] | 8% | . | . | .
OCC1OC(OC2C(CO)OC(OC3C(CO)OC(O)C(O)C3O)C(O)C2O)C(O)C(O)C1O (stereo unspecified) | 0% | . | . | .
COc1cc2c(ccc3cc(OC)c(OC)c(O)c32)cc1O | 7.9µM* | -28 | 11µM* | -21%
SMILES | GLS inh | PI4K2A inh | Tb PGK inh | USP1-UAF1 inh
COc1ccc(C2C(C(=O)c3cccs3)=C(O)C(=O)N2c2nnc(C)s2)cc1OC (stereo unspecified) | 7% | -1 | . | 4µM*
Cc1c(C)c2ccc(OCC(=O)NC(Cc3c[nH]c4ccc(O)cc34)C(=O)O)c(C)c2oc1=O (stereo unspecified) | 11µM* | -3 | -3% | -7%
CC(Nc1nc(-c2ccc(F)cc2)cs1)c1nc2cc(Cl)c(Cl)cc2n1CCCO (stereo unspecified) | 7% | -16 | -9% | -25%
Cc1ccc(Cn2c(C(C)Nc3nc(-c4ccc(C)cc4)cs3)nc3cc(Cl)c(Cl)cc32)cc1 (stereo unspecified) | 10µM* | -2 | ? | ?
CNC[C@H](O)[C@@H](O)[C@H](O)[C@H](O)CO | . | 1 | . | .
O=C(c1ccco1)[C@@H]1[C@@H]2C(=O)N(c3ccccc3)C(=O)[C@@H]2C2c3ccccc3C=CN21 (stereo partly specified) | -5% | ? | . | 10µM*
Cc1ccc(-n2c(SCC(=O)Nc3ccc(S(=O)(=O)Nc4cc(C)nc(C)n4)cc3)nnc2-c2cccs2)cc1 | . | -5 | . | .
Cc1ccc(Nc2c(-c3ccccc3O)nc3cnccn23)cc1 | 7.9µM* | 9 | 7% | -11%
Cc1ccc(NC(=O)COC(=O)c2ccc([N+](=O)[O-])s2)c(C)c1 | -12% | 7 | -2% | -20%
Cc1c(O)ccc(NC(=O)/C=C/c2ccccc2)c1C | 18µM* | -3 | 3% | -7%
Nc1nc(NCCO)nc(N2CCCCCC2)c1[N+](=O)[O-] | 1% | -2 | -6% | -12%
COC(=O)CN1C(=O)S/C(=C/c2ccc(N3CCCCC3)o2)C1=O | -23% | -16 | -4% | 28µM*
COc1cc(/C=C/C(=O)/C=C(O)/C=C/c2ccc(O)c(OC)c2)ccc1O | 35µM*! | 0 | -2% | ?
CCN(CC)C(=O)CSC1=Nc2ccccc2C2=NC(c3ccccc3)C(=O)N12 (stereo unspecified) | 13µM* | 68 | 5% | 1%
CCN1CCN(Cc2c(O)ccc3c2O/C(=C\C=C\c2ccccc2OC)C3=O)CC1 | -5% | -6 | i | 28µM*
Cc1c(-n2cc(C(=O)c3cc(F)ccc3O)cc(C#N)c2=O)c(=O)n(-c2ccccc2)n1C | 0% | -20 | 1% | -21%
COc1cc(C(C[N+](=O)[O-])c2c(C)cc3ccccn23)ccc1O (stereo unspecified) | 7.9µM* | -4 | 10% | -18%
Cc1ccc(-c2n[nH]c3c2C(c2ccccc2Cl)N(c2ccc(C(=O)O)cc2)C3=O)cc1 (stereo unspecified) | 7.1µM* | -5 | -18% | ?
COc1ccccc1NC(=O)COC(=O)c1ccc([N+](=O)[O-])s1 | 0% | 0 | -5% | 14µM*
C(=C\c1ccccc1)/CSc1nnc(Cc2cccs2)n1-c1ccccc1 | . | 0 | . | .
COc1cc(/C=N/N2C(=O)CSC2=S)ccc1O | 30% | -10 | 2% | -18%
O=c1oc2ccccc2c2oc3cc(O)c(O)cc3c12 | 2.8µM* | -12 | -8% | -9%
Cc1ccc(N=C2NC(=O)CS2)cc1 | 7% | 3 | -2% | -1%
Nc1cc(S(=O)(=O)O)cc([N+](=O)[O-])c1O | ? | -6 | ? | -15%
CCOC(=O)c1c(NC(=O)/C=C/C(=O)O)sc(C)c1-c1ccc(C(C)(C)C)cc1 | -1% | -24 | -14% | 32µM*
CNC(=O)c1cc(Nc2nnc(-c3ccc(O)cc3)c3ccccc23)ccc1OC | 11µM* | -1 | 3% | -22%
C=C1CCC2C(C)(C)CCC[C@]2(C)[C@H]1CC1=C(O)C(=O)C(CO)=CC1=O (stereo partly specified) | . | -13 | . | .
CCOc1cc(C=NN2CCCCCC2)ccc1O | 11µM* | 2 | -2% | -17%
Cc1ccc(-c2c(C(=O)N3CCN(c4cccc(C)c4)C(C)C3)oc(=O)c3ccccc23)cc1 (stereo unspecified) | 8% | 0 | -8% | -23%
CCn1c(/C=C/N(C(C)=O)c2ccccc2)[n+](CC)c2ccc(Cl)cc21 | 6% | 1 | 5% | -14%
